Measured potencies and affinities stand elsewhere. Active and inactive are the calls of the source.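 How the source made its calls: active means signal drop whose fitted half-maximal concentration is at most twice the top valid dose, in every test run; inconclusive means mixed calls across runs, poor fit, or flat 30 to 70% inhibition; inactive means wrong direction, flat within 30%, or potency beyond limit.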
assay: cytotoxicity in PAX8-dependent RMG-1 cells, dose response, cell-based, cherry-pick (AID 687029); conditions: RMG-1 viability, CellTiterGlo ATP luminescence, 96 h; series mostly up to 35 µM;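 further: cells exposed to compound for 96 hours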

| SMILES | outcome |
| --- | --- |
| C[C@H](CO)N1C[C@H](C)[C@@H](CN(C)Cc2ccc(Cl)c(Cl)c2)Oc2ccc(NC(=O)Nc3ccc(C(F)(F)F)cc3)cc2CC1=O | inactive |
| O=C(C[C@@H]1CC[C@@H]2[C@H](COC[C@H](O)CN2Cc2ccc3c(c2)OCO3)O1)Nc1ccc(-c2ccccc2)cc1 | inactive |
| COc1cccc(-c2ccc([C@H]3[C@@H](CO)N(C(=O)c4ccccn4)[C@H]3C#N)cc2)c1 | inactive |
| C[C@@H]1CCCCO[C@@H](CN(C)Cc2ccc(C(F)(F)F)cc2)[C@H](C)CN([C@H](C)CO)C(=O)c2cc(NC(=O)c3ccccc3)ccc2O1 | inactive |
| COc1ccc(NC(=O)N2CCCCN3[C@H](CO)[C@H](c4ccc(C#Cc5ccccc5)cc4)[C@H]3C2)cc1 | inactive |
| C[C@H]1CCCCO[C@H](CN(C)C(=O)Nc2ccc(C(F)(F)F)cc2)[C@@H](C)CN([C@@H](C)CO)C(=O)c2cc(NS(=O)(=O)c3ccccc3)ccc2O1 | inactive |
| C[C@@H]1CN([C@@H](C)CO)C(=O)c2cc(NC(=O)Cc3ccccc3)ccc2O[C@@H](C)CCCCO[C@@H]1CN(C)Cc1ccc(C(F)(F)F)cc1 | inactive |
| C[C@@H]1CN([C@@H](C)CO)C(=O)Cc2cc(NC(=O)C3CCCCC3)ccc2O[C@H]1CN(C)Cc1ccc(Cl)c(Cl)c1 | inactive |
| C[C@@H]1CN([C@H](C)CO)C(=O)c2cc(NS(=O)(=O)c3ccccc3)ccc2O[C@@H](C)CCCCO[C@@H]1CN(C)Cc1ccc(Cl)c(Cl)c1 | inactive |
| C[C@@H]1CN([C@H](C)CO)C(=O)c2cc(NC(=O)Nc3ccc(C(F)(F)F)cc3)ccc2O[C@@H](C)CCCCO[C@H]1CN(C)C(=O)Nc1ccc(C(F)(F)F)cc1 | inactive |
| Cc1cccc(S(=O)(=O)N2CC[C@@H]3[C@H](CO)N(C)c4ccc(C#Cc5ccc(F)cc5)cc4[C@@H]32)c1 | inactive |
| O=C(C[C@H]1CC[C@@H]2[C@H](COC[C@H](O)CN2S(=O)(=O)c2cccc(F)c2)O1)Nc1ccc(-c2ccccc2)cc1 | inactive |
| C[C@H]1CCCCO[C@H](CN(C)C(=O)Nc2cccc3ccccc23)[C@@H](C)CN([C@@H](C)CO)C(=O)c2cc(NS(=O)(=O)c3ccc(F)cc3)ccc2O1 | inactive |
| C[C@H]1CN([C@@H](C)CO)C(=O)c2c(c3ccccc3n2C)-c2ccccc2CO[C@@H]1CN(C)Cc1cccc(C(F)(F)F)c1 | inactive |
| CN(C[C@H]1N[C@@H](CO)[C@@H]1c1ccc(-c2cccc(F)c2)cc1)S(C)(=O)=O | inactive |
| C[C@@H]1CN([C@@H](C)CO)C(=O)Cc2cc(NS(=O)(=O)c3ccc(Cl)cc3)ccc2O[C@H]1CN(C)Cc1ccc(Cl)c(Cl)c1 | inactive |
| Cc1ccccc1-c1ccc([C@@H]2[C@@H](CO)N3CCCCN(C(=O)NC4CCCC4)C[C@H]23)cc1 | inactive |
| Cc1ccc(S(=O)(=O)Nc2ccc3c(c2)C(=O)N([C@H](C)CO)C[C@@H](C)[C@H](CN(C)S(=O)(=O)c2ccc(C)cc2)OCCCC[C@H](C)O3)cc1 | inactive |
| C[C@@H]1CCCCO[C@@H](CN(C)Cc2ccc(Cl)c(Cl)c2)[C@H](C)CN([C@H](C)CO)C(=O)c2cc(NS(=O)(=O)c3ccc(Cl)cc3)ccc2O1 | inactive |
| COc1ccc(S(=O)(=O)Nc2ccc3c(c2)C(=O)N([C@H](C)CO)C[C@H](C)[C@@H](CN(C)S(=O)(=O)c2ccc(F)cc2)OCCCC[C@H](C)O3)cc1 | inactive |
| C[C@@H]1CCCCO[C@@H](CN(C)C(=O)Nc2ccc(F)cc2)[C@H](C)CN([C@H](C)CO)C(=O)c2cc(NS(=O)(=O)c3ccc(Cl)cc3)ccc2O1 | inactive |
| C[C@@H]1CCCCO[C@@H](CN(C)Cc2ccc(C(F)(F)F)cc2)[C@H](C)CN([C@@H](C)CO)C(=O)c2cc(NS(=O)(=O)c3ccc(F)cc3)ccc2O1 | inactive |
| C[C@H](CO)N1C[C@H](C)[C@H](CN(C)S(=O)(=O)c2ccc(F)cc2)OCCCC[C@H](C)Oc2ccc(NS(=O)(=O)c3ccc(Cl)cc3)cc2C1=O | inactive |
| O=C(C[C@@H]1CC[C@@H]2[C@H](COC[C@@H](O)CN2C(=O)Nc2ccc(Cl)c(Cl)c2)O1)NCc1ccc(Cl)cc1 | inactive |
| C[C@@H]1CN([C@@H](C)CO)C(=O)c2cc(NC(=O)Cc3ccccc3)ccc2O[C@@H](C)CCCCO[C@H]1CN(C)Cc1ccc(C(F)(F)F)cc1 | inactive |
| N#C[C@@H]1[C@@H](c2ccc(-c3ccccc3F)cc2)[C@@H](CO)N1C(=O)C1CCC1 | inactive |
